Assay results: PubChem BioAssay (NCI)
The panel holds about 83,000 compounds, 20% with a hit somewhere; the sample as a whole holds those more often.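 Testing used 96-well plates and a 48-hour single-concentration exposure. Example: -40 means 40% of the starting cells died.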 A number with no mark means an inactive call. Calls of active or inactive are those of the source. How the source made its calls: active means growth percent below 10; inactive means the rest.

What was measured:
Test in all cases: NCI-60 one-dose screen, 48 h (100 = growth as untreated, 0 = no growth, -100 = all killed)
Conditions in all cases: 10 µM unless noted
NCI-H23 lung = system: NCI-H23 lung
NCI-H226 lung = system: NCI-H226 lung
NCI-H322M lung = system: NCI-H322M lung
HOP-62 NSCLC = system: HOP-62 NSCLC
NCI-H460 lung = system: NCI-H460 lung
HOP-92 NSCLC = system: HOP-92 NSCLC
NCI-H522 lung = system: NCI-H522 lung
A549/ATCC NSCLC = system: A549/ATCC NSCLC
786-0 renal = system: 786-0 renal
COLO 205 colon = system: COLO 205 colon
DU-145 prostate = system: DU-145 prostate
MALME-3M melanoma = system: MALME-3M melanoma
MDA-MB-231 breast = system: MDA-MB-231 breast
RXF 393 renal = system: RXF 393 renal
SF-268 CNS = system: SF-268 CNS
SF-295 CNS = system: SF-295 CNS
SF-539 CNS = system: SF-539 CNS
UACC-257 melanoma = system: UACC-257 melanoma
M14 melanoma = system: M14 melanoma

SMILES | growth (NCI-H23 lung) | growth (NCI-H226 lung) | growth (NCI-H322M lung) | growth (HOP-62 NSCLC) | growth (NCI-H460 lung) | growth (HOP-92 NSCLC) | growth (NCI-H522 lung) | growth (A549/ATCC NSCLC) | growth (786-0 renal) | growth (COLO 205 colon) | growth (DU-145 prostate) | growth (MALME-3M melanoma) | growth (MDA-MB-231 breast) | growth (RXF 393 renal) | growth (SF-268 CNS) | growth (SF-295 CNS) | growth (SF-539 CNS) | growth (UACC-257 melanoma) | growth (M14 melanoma)
Clc1ccc2c(NCCNc3nc(N4CCCCC4)nc4ccccc34)ccnc2c1 | 54.3% | -8.68% (active) | 0.0479% (active) | -18.2% (active) | -39.4% (active) | -16% (active) | -21.8% (active) | 0.13% (active) | -36.9% (active) | -84.6% (active) | 26.4% | -79.8% (active) | -85% (active) | -40.2% (active) | 2.98% (active) | -81.3% (active) | -83.6% (active) | -70.2% (active) | -79.7% (active)
O=[N+]([O-])c1ccccc1/C=N\NC(=S)N/N=C/c1ccccc1[N+](=O)[O-] | 70.1% | 83.1% | 63.7% | 56.5% | 10% | 53.7% | 23.2% | 74.8% | 74.9% | 94.6% | 62.1% | 19% | 83% | 76.3% | 41% | 29.8% | 56.3% | 83.2% | 37.6%
COc1ccc2c(c1)C(=O)/C(=C/c1ccccn1)CC2 | 74.1% | 95.8% | 99.3% | 105% | 97.8% | 84.1% | 16.5% | 95.2% | 100% | 87.7% | 26.1% | 72.7% | 69.4% | 83% | 90.8% | 78.2% | 72% | 81% | 85.4%
CN(C)c1ccc(NC(=O)c2ccc(/C=C/C(=O)c3ncc[nH]3)cc2)cc1 | 59.8% | 89.1% | 76.1% | 54.7% | 25.4% | 94.1% | 59.4% | 63.1% | 47.1% | 37.6% | 20.2% | 87.9% | 71.8% | 67.4% | 56.2% | 74.6% | 6.24% (active) | 91.7% | 67.8%
COc1ccc(-c2nc(SCC(=O)Nc3ccc(C(=O)/C=C/c4ccc(Cl)cc4)cc3)[nH]c(=O)c2C#N)cc1 | 85.4% | 96.3% | 88.8% | 100% | 99.1% | 81.7% | 77.4% | 101% | 105% | 86.8% | 103% | 95.4% | 38.1% | 97.3% | 102% | 98.5% | 85.8% | 102% | 77.9%
CN1C(=O)C2(SCC(C(=O)NCc3ccccc3)N2C(=O)C2CCCCC2)c2ccccc21 (stereo not drawn) | 91% | 84.3% | 77.1% | 98.2% | 96% | 86.3% | 75.4% | 93.6% | 101% | 95.3% | 98% | 94.1% | 117% | 119% | 83.3% | 100% | 123% | 106% | 87.3%
c1ccc2[nH]c(-c3ccc(Nc4nc(N5CCCC5)nc5[nH]ncc45)cc3)nc2c1 | -11.3% (active) | 98.9% | 6.53% (active) | -36.6% (active) | -44.3% (active) | -56.4% (active) | -54.7% (active) | -42.4% (active) | -92.4% (active) | -75.9% (active) | -6.9% (active) | -71.5% (active) | -48.5% (active) | -81.5% (active) | -7.79% (active) | -63.3% (active) | -68.1% (active) | -90.5% (active) | -78% (active)
COc1ccc2cc(-c3nn(-c4ccc(C(=O)O)cc4)cc3CO)ccc2c1 | 97.9% | 99.7% | 97% | 104% | 99.1% | 102% | 82.6% | 102% | 99.6% | 114% | 103% | 106% | 111% | 122% | 86.3% | 99.1% | 93.1% | 103% | 98.7%
COc1cc(C(=O)/C=C/c2cccnc2Nc2ccc(Cl)cc2)cc(OC)c1OC | -17.5% (active) | -82.7% (active) | 9.66% (active) | -68.6% (active) | 4.24% (active) | -54.5% (active) | -58.4% (active) | -29.2% (active) | -83.4% (active) | -81.4% (active) | -59.2% (active) | -48.1% (active) | -50.7% (active) | -85.7% (active) | -87.7% (active) | 7.32% (active) | -80.2% (active) | -63.5% (active) | -47.4% (active)
CN1CCN(c2nc(NCCCCNc3ccnc4cc(Cl)ccc34)c3ccccc3n2)CC1 | 82.8% | 98.7% | 84.9% | 76.5% | 68.1% | 54.8% | 39.8% | 49.3% | 74.9% | -2.21% (active) | 75.7% | -53.5% (active) | -5.35% (active) | 9.29% (active) | 64.9% | 80% | -73.7% (active) | -32.4% (active) | -75.9% (active)
CSc1ccc(-c2ccccc(=O)c2O)cc1 | 21.9% | 16.1% | 19.5% | 3.95% (active) | 2.89% (active) | 49.5% | 24.1% | 11.5% | 8.4% (active) | 22.6% | 21% | 15.6% | 36.8% | 39.3% | 11.5% | 19.4% | 4.03% (active) | -4.11% (active) | -6.35% (active)
COc1ccc2c(c1)C(=O)/C(=C/c1cccnc1)CC2 | 90.9% | 107% | 106% | 97.5% | 105% | 94.7% | 73.2% | 101% | 94.6% | 105% | 97% | 106% | 87.7% | 109% | 94.2% | 84.2% | 90.5% | 108% | 102%
Cc1cc(N2CCSCC2)nc(NC2CCCC(Nc3ccnc4cc(Cl)ccc34)C2)n1 (stereo not drawn) | 35.1% | 18.2% | -28.8% (active) | -46.2% (active) | -11.2% (active) | -66.1% (active) | -52.5% (active) | 7.52% (active) | -91.6% (active) | -74.8% (active) | 19.7% | -86.1% (active) | -75.7% (active) | -73.7% (active) | -39.9% (active) | -78.6% (active) | -93.1% (active) | -79.3% (active) | -88.5% (active)
COc1ccc(CN2c3ccccc3Oc3ccccc32)cc1F | 71.8% | 101% | 91.5% | 52.1% | 47.6% | 66.6% | -13.2% (active) | 43.7% | 79.2% | 41.7% | 95.9% | 59.2% | 53.1% | 84.5% | 84.7% | 33% | 64.7% | 58.9% | 33.6%
CC/C=C\C[C@H](O)C/C=C1/C(=O)C=C[C@@]1(C)C/C=C\CCCC(=O)OC | 87.2% | 121% | 106% | 104% | 110% | 99.6% | 81.2% | 88.6% | 100% | 113% | 112% | 101% | 104% | 115% | 106% | 107% | 93.6% | 87.1% | 101%
O=c1ccccc(-c2ccc(Br)cc2)c1O | 13.9% | 18.2% | 21.1% | 10.6% | 2.75% (active) | 58% | 19.2% | 11% | 8.52% (active) | 22.7% | 20.3% | 10.6% | 32.9% | 46.2% | 12.8% | 17.9% | -0.947% (active) | 1.13% (active) | -10.8% (active)
O=C1c2c(O)cc(O)cc2-c2c(-c3ccc(O)cc3)oc3cc(O)cc1c23 | 39.9% | 61.2% | 65.2% | 22.1% | 10% | 44.6% | 11% | 43.2% | 41.8% | 86.2% | 40.9% | 54.7% | 66.8% | 62.1% | 50.7% | 29.1% | 25.2% | 67.5% | 46.1%
